Each structure is given as a SMILES string. Several values for one entry are separate records, joined by “and”; a condition that tells them apart may be missing. Equal values may be shown once. Unmarked numbers belong to inactive results. Where a call stands in place of a potency, no number is given. Activity calls are given as the source filed them. Calls follow the shape of the dose curve; as a rule, active = well fitted inhibition curve with a large enough effect in the repeat runs (not every such curve was filed as active); inconclusive = weak or mixed curves; inactive = flat fitted curve, though single readings scatter.
Potency is read from the fitted curve at half-maximal effect.

Thyrotropin-releasing hormone receptor (Homo sapiens), sequence (P34981 whole entry, looked up): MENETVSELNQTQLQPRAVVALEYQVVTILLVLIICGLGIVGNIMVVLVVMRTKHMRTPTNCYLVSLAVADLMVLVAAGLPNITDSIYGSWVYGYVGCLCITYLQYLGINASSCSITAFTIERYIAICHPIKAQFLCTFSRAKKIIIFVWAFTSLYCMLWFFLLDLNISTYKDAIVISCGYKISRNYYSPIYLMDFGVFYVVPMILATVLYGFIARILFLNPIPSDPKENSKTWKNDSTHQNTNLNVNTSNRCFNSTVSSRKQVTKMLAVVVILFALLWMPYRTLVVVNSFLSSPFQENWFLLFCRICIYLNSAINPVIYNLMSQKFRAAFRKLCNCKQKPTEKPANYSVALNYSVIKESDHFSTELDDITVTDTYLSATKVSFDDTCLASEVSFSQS

The assay concerns the target Thyrotropin-releasing hormone receptor (Homo sapiens) (UniProt P34981). The assay can be described thus: qHTS assay to identify small molecule antagonists of the thyrotropin-releasing hormone receptor (TRHR) signaling pathway (AID 1346877). Particulars: TRHR-HEK293, TRH-induced calcium fluorescence, antagonist mode; series mostly up to 51.3 µM. The source says:
National Center for Advancing Translational Sciences [NCATS]
NIH Chemical Genomics Center [NCGC]
U.S. Environmental Protection Agency [EPA]
National Institutes of Environmental Health Sciences [NIEHS]
National Toxicology Program [NTP]
U.S. Food and Drug Administration [FDA]
Thyrotropin-releasing hormone (TRH) receptor (TRHR) is a G-protein-coupled receptor which binds the tripeptide thyrotropin releasing hormone. TRHR is found in the brain and, when bound by TRH, acts (through phospholipase C) to increase intracellular inositol trisphosphate. It plays a crucial role in the anterior pituitary where it controls the synthesis and secretion of thyroid stimulating hormone and prolactin. The TRHR-Hek293 assay is a cell-based assay, and it has the potential to screen G protein-coupled receptors. A compound/drug can either activate (agonist) or suppress (antagonist) GPCRs that can be monitored by levels of intracellular calcium. In this assay, the Tox21 10K compound library was screened to identify potential TRHR antagonists.
Tox21 Assay Protocol Summary:
The TRHR-Hek293 cells were dispensed at 1500cells/4uL/well in 1536-well black-clear bottom plates using a Multidrop dispenser. After the assay plates were incubated at a 37 C/5% CO2 incubator for 18 hours, 4 uL of Dye-Loading Solution was added to each well. The plates were incubated at 37 C for 2 hours. For agonist mode, 23 nL of compounds dissolved in DMSO, positive controls or DMSO only was transferred to the assay plate by a pin tool. The fluorescence intensity in the plates was measured using FDSS 7000EX kinetic plate reader for 3 min at 1 sec intervals. For antagonist mode, 23 nL of compounds dissolved in DMSO, positive controls or DMSO only was transferred to the assay plate by a pin tool. After 5 min incubation at room temperature, 1 uL of TRH was added on the top of the cell/compound mixtures to achieve a final agonist concentration of 1 nM. The fluorescence intensity in the plates was measured using FDSS 7000EX kinetic plate reader for 3 min at 1 sec intervals. Each test compound was measured at 15 concentrations and in triplicates.
As for `CCCC(=O)OCC(COC(=O)CCC)OC(=O)CCC`, the Potency result is “inactive”.
The same measure, in the same setting: with `CCCCCCOc1ccc(O)cc1` the entry was “inactive”; with `O=C(NO)c1ccccc1`, “inactive”.
Still for that read-out and setting: with `Cc1cncc(C)c1` the entry was “inactive”.
The same measure, in the same setting: to `O=C(O)CC(=O)O` belongs “inactive”.
With `SCCCCCCCCS`, the Potency result was “inactive”.
Same read-out and setting: to `CC(=O)c1ccccc1N` belongs “inactive”; to `COC(=O)[C@]1(C)CCC[C@@]2(C)[C@H]1CC=C1C=C(C(C)C)CC[C@@H]12`, “inactive”.
Still for that read-out and setting: with `O=C1NCN(c2ccccc2)C12CCN(CCCC(c1ccc(F)cc1)c1ccc(F)cc1)CC2` the entry was “inactive”.
Regarding `NC1(c2ccc(-c3nc4ccn5c(=O)[nH]nc5c4cc3-c3ccccc3)cc2)CCC1`, the Potency result was “inactive”.
As for `CCCCOC(=O)C(C)CC` (stereo not given), the Potency result was “inactive”.
The same measure, in the same setting: to `c1cc(OCC2CO2)cc(OCC2CO2)c1` (stereo not given) belongs “inactive”.
The same measure, in the same setting: to `COc1ccccc1OCCNCC(O)COc1cccc2[nH]c3ccccc3c12` (stereo not given) belongs “inactive”.
Same read-out and setting: to `Cc1cccc(C)c1NC(=O)CN1CCN(CCCC(c2ccc(F)cc2)c2ccc(F)cc2)CC1` belongs “inactive”; to `CCCN(CCc1cccs1)[C@H]1CCc2c(O)cccc2C1`, “inactive”; to `CC(C)N=C(N)/N=C(\N)Nc1ccc(Cl)cc1`, “inactive”.
Turning to `CCOC(=O)C1=C(C)NC(C)=C(C(=O)OCC)C1c1ccccc1/C=C/C(=O)OC(C)(C)C`, the Potency result was “inactive”.
Same read-out and setting: to `CO[C@H]1C=CO[C@@]2(C)Oc3c(C)c(O)c4c(O)c(cc(O)c4c3C2=O)NC(=O)/C(C)=C\C=C/[C@H](C)[C@H](O)[C@@H](C)[C@@H](O)[C@@H](C)[C@H](OC(C)=O)[C@@H]1C` belongs “inactive”.
On the same count and under the same terms, to `CC(C)(C)c1cc(CCC(=O)NCCCCCCNC(=O)CCc2cc(C(C)(C)C)c(O)c(C(C)(C)C)c2)cc(C(C)(C)C)c1O` belongs “inactive”; to `O=C(O)CCCCCCC(=O)O`, “inactive”.
Same read-out and setting: with `C#CC(O)CCC` (stereo not given) the entry was “inactive”; with `COc1ccc(C#N)cc1`, “inactive”.
In the case of `Cc1c(C)n(Cc2ccccc2)c2ccc(C(=O)OCCN(C)C)cc12`, the Potency entry was “inactive”.
For the compound `CO[Si](CCCNCCNCCN)(OC)OC`, the Potency result is “inactive”.
Take `CC(CN(C)C)CN1c2ccccc2CCc2ccccc21` (stereo not given): the Potency entry is “inactive”.
With `CCCC(C)CCC(C)=O` (stereo not given), the Potency entry is “inactive”.
Turning to `O=S(O)O`, the activity, negative = inhibition is 0.51% [at 10.5 µM].
In the case of `CC(=O)OC1CCCCC1`, the Potency result is “inactive”.
In the case of `CC(C)(c1cc(Br)c(O)c(Br)c1)c1cc(Br)c(O)c(Br)c1`, the Potency is 33.8 µM (active).
Same read-out and setting: with `COc1cccc(OC)c1O` the entry was “inactive”.
On the same count and under the same terms, to `CCC(=O)OCCc1ccccc1` belongs “inactive”.
Still for that read-out and setting: with `CN1CN(C)CN(C)C1` the entry was “inactive”; with `CN(Cc1cc(Br)cc(Br)c1N)C1CCCCC1`, “inactive”.
For `CCOC(=O)COc1ccc(C)cc1`, the Potency entry was “inactive”.
The same measure, in the same setting: to `CCCCCCCCCCc1ccccc1` belongs “inactive”; to `CCN=c1cc2oc3cc(NCC)c(C)cc3c(-c3ccccc3C(=O)OCC)c-2cc1C`, 8.47 µM (active) and 10.7 µM (active).
Same read-out and setting: to `COc1ccc(-n2nc(CCC(=O)N(C)O)cc2-c2ccc(Cl)cc2)cc1` belongs “inactive”.
In the case of `CCCCCCCCCCCCCCCCCO`, the activity, negative = inhibition was 0.827% [at 10.5 µM].
Take `CSc1c(Cl)c(Cl)c(Cl)c(Cl)c1Cl`: the Potency entry is “inactive”.
Same read-out and setting: with `Oc1ccc(-c2ccccc2)c(Cl)c1` the entry was “inactive”.

For the origin of these results see PubChem BioAssay (Tox21).
